Measured values published in PubChem BioAssay (NCATS).
Inconclusive results are not listed. Where a call stands in place of a potency, no number is given. Unmarked numbers belong to inactive results. Calls of active or inactive are those of the source. Calls come from the whole dose curve; as a rule, active = well fitted inhibition curve with a large enough effect; inconclusive = small, poorly fitted or top-dose-only effect; inactive = flat fitted curve, though single readings scatter.

What was measured:
[1] = qHTS profiling for inhibitors of Plasmodium falciparum proliferation (AID 504749); for all read-outs here: nearly all actives have a fitted effect of over 60% in size; settings: P. falciparum in erythrocytes, SYBR Green DNA, 72 h; for activity, negative = inhibition: at 28.7 µM (top of the series)
In short: (§1)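 Infected RBCs, 0.3% parasitemia/2.5% Hct final; cpd 72 h, 37 C, 5% CO2; lysis buffer with saponin/triton/SYBR Green I, o/n RT dark; FI 485/535; norm. to artemisinin (0.29 uM) and DMSO.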

3D7 = test: as above; settings: P. falciparum in erythrocytes, SYBR Green DNA, 72 h; series mostly up to 28.7 µM
In short: as §1

7G8 = test: as above; settings: P. falciparum in erythrocytes, SYBR Green DNA, 72 h; series mostly up to 28.7 µM
In short: as §1

AA1029 = test: as above; settings: P. falciparum in erythrocytes, SYBR Green DNA, 72 h; series mostly up to 28.7 µM
In short: as §1

AS120 = test: as above; settings: P. falciparum in erythrocytes, SYBR Green DNA, 72 h; series mostly up to 28.7 µM
In short: as §1

ATS189 = test: as above; settings: P. falciparum in erythrocytes, SYBR Green DNA, 72 h; series mostly up to 28.7 µM
In short: as §1

ATS95 = test: as above; settings: P. falciparum in erythrocytes, SYBR Green DNA, 72 h; series mostly up to 28.7 µM
In short: as §1
Potency is the fitted concentration of half-maximal effect.

SMILES	Potency ([1]; parasite line A)	Potency ([1]; parasite line B)	Potency (3D7)	Potency (7G8)	Potency (AA1029)	Potency (AS120)	Potency (ATS189)	Potency (ATS95)	activity, negative = inhibition ([1]; parasite line A) [%]	activity, negative = inhibition ([1]; parasite line B) [%]
COc1ccc(CCN2CCC(Nc3nc4ccccc4n3Cc3ccc(F)cc3)CC2)cc1	1410 nM (active)	2240 nM (active)	1780 nM (active)	2240 nM (active)	3550 nM (active)	3550 nM (active)	4470 nM (active)	3980 nM (active)		
CCCCCCc1ccc(O)cc1O			inactive	inactive	inactive	inactive	inactive	inactive	6.34	12.1
C[C@@H]1C[C@H]2[C@@H]3CCC4=CC(=O)C=C[C@]4(C)[C@@]3(F)[C@@H](O)C[C@]2(C)[C@H]1C(=O)CO			inactive	11200 nM (active)	inactive	inactive	316 nM (active)	inactive	-3.59	-8.33
NC(=O)C(=O)N/N=C/c1ccc([N+](=O)[O-])o1			inactive	inactive	inactive	inactive	inactive	inactive	-26.1	-11.4
CCOc1ccc(NC(=O)CC(C)O)cc1 (stereo not given)			inactive	inactive	inactive	inactive	inactive	inactive	-3.02	4.79
O=C(COc1ccc(Cl)cc1)N1CCN(Cc2ccc3c(c2)OCO3)CC1			inactive	inactive	inactive	inactive	inactive	inactive	11	10.8
CC(C)(C)CC(C)(C)c1ccc(O)c(Cc2ccc(Cl)cc2Cl)c1	2000 nM (active)	562 nM (active)	2240 nM (active)	447 nM (active)	891 nM (active)	501 nM (active)	794 nM (active)	2000 nM (active)		
CCCn1c(=O)[nH]c(=O)c2[nH]cnc21			inactive	inactive	inactive	inactive	inactive	inactive	-4.05	5.13
CC1(C)CCC(NC(=O)[C@@H](N)CCC(=O)O)CC1			inactive	inactive	inactive	inactive	inactive	inactive	2.48	10.3
CC(=O)Nc1c(I)cc(I)c(C(=O)O)c1I			inactive	inactive	inactive	inactive	inactive	inactive	6.87	14.3
